Source: PubChem (National Center for Advancing Translational Sciences (NCATS))
HT1080 IDH1KD tx: qHTS for induction of synthetic lethality in tumor cells producing 2HG: qHTS for the HT-1080-IDH1KD cell line. AID 686971, 2013. Potency, µM (titrated, usually from 46.1 µM), hits mostly cytotoxic. actives 2% (n = 360,000). HT-1080 IDH1 knockdown viability, ATP luminescence, 48 h
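Assay cells: HT-1080 with IDH1 knockdown, 750 per well, RPMI/5% FBS. Exposure: 48 h at 37 °C following 2 h pre-incubation. Read: CellTiter-Glo luminescence; fitted concentration-response, curve class assigned.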
HepG2 viability: qHTS for Inhibitors of TGF-b: Cytotox Counterscreen | HepG2 CAGA-GFP viability, ATP luminescence, 18 h | Potency, µM (series often up to 46.1 µM), hits mostly cytotoxic | actives 0.76% (n = 410,000) | AID 588856, 2011
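HepG2 CAGA-GFP cells (1000/well, DMEM with 1% FBS) received compound, then TGF-beta at 500 pg/mL final, and were incubated 18 hours at 37 degrees C. Viability was read by CellTiter-Glo luminescence. Media-only wells were set as complete cell-killing and DMSO as no toxicity.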
S2 tox: Viability Counterscreen for Primary qHTS for Inhibitors of ATXN expression; AID 651635, 2014; S2 cells (HEK-293 line with an ATXN2-luciferase reporter) viability, CellTiter-Fluor protease fluorescence, 24 h; Potency, µM (series often up to 56.7 µM), usual class: cytotoxic; actives 0.49% (n = 400,000); also: nearly all actives have a fitted effect of over 40% in size
TGFb SMAD3 inh: qHTS for Inhibitors of TGF-b | HepG2 CAGA-GFP TGF-b/SMAD3 reporter, GFP fluorescence, 18 h; TGF-beta stimulated, 500 pg/mL final | Potency, µM (titrated, usually from 46.1 µM), hits mostly inhibitors | actives 1.2% (n = 410,000) | AID 588855, 2011; also: nearly all actives have a fitted effect of over 65% in size
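Inhibition was scored as loss of TGF-beta-induced (500 pg/mL final, 18 hours, 37 degrees C) GFP in HEPG2 cells carrying a CAGA-GFP reporter, in DMEM with 1% FBS. Well GFP was summed per cell; Activity was normalised to unstimulated and stimulated DMSO wells, then concentration-response fitting.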
ATXN2 expr inh: Primary qHTS for Inhibitors of ATXN expression; HEK-293 ATXN2-luciferase reporter, luminescence, 24 h; Potency, µM (top dose mostly 57 µM), hits mostly inhibitors; actives 0.72% (n = 360,000); also: nearly all actives have a fitted effect of over 55% in size
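ATXN2-luciferase reporter cells (luciferase flanked by upstream and downstream ATXN2 gene portions) were treated 24 h at 37 °C with compounds at up to 57 uM. SteadyGlo luminescence gave expression; GF-AFC fluorescence gave viability.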
HT1080NT lethal: qHTS for induction of synthetic lethality in tumor cells producing 2HG: qHTS for the HT-1080-NT fibrosarcoma cell line; Potency, µM (highest dose often 46.1 µM), hits mostly cytotoxic; HT-1080-NT fibrosarcoma viability, CellTiter-Glo ATP luminescence, 48 h; actives 1.6% (n = 360,000);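 also: NT is the 2HG producing partner of a matched IDH1 knockdown line; nearly all actives have a fitted effect of over 55% in size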
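Luminescent CellTiter-Glo readout after 48 hours of compound exposure at 37 degrees C defined viability of HT-1080-NT cells. Activity was normalized to DMSO wells and cell-free media wells; concentration-response curves were fitted and assigned curve classes.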
Hits are given with their value; [ ] = dose if it differs, or a comment. The list is not random: actives were taken first. Their share in the collection is about 3.9%. Calls follow the shape of the dose curve; as a rule, active = well fitted curve in the direction sought with a large enough effect; inconclusive = small, poorly fitted or top-dose-only effect, or another doubt; inactive = no such curve, though single readings can be large; an effect the other way counts as inactive or inconclusive.

CCN(CC)CCC(=O)N1C/C(=C/c2ccccc2)C(=O)/C(=C\c2ccccc2)C1 was read as HT1080 IDH1KD tx 2.9µM, HepG2 viability inactive, S2 tox 13µM, TGFb SMAD3 inh 2.8µM, ATXN2 expr inh 24µM and HT1080NT lethal inconclusive.
For Cc1ccc(-c2nc3sc(CCNC(=O)c4ccc(Br)o4)c(C)n3n2)cc1 the results were HepG2 viability inactive, TGFb SMAD3 inh 18µM and ATXN2 expr inh inconclusive.
`COc1ccc(OC)c(NC(=O)CCc2c(C)nn(-c3ccc(N4CCCC4)nn3)c2C)c1` gave HepG2 viability inactive and TGFb SMAD3 inh inconclusive.
For CN1CCN(c2ccc([N+](=O)[O-])cc2C(=O)N2CCOCC2)CC1 the results were HT1080 IDH1KD tx inactive, HepG2 viability inactive, S2 tox inactive, TGFb SMAD3 inh inactive, ATXN2 expr inh inactive and HT1080NT lethal inactive.
For CCN(CC)C(=O)Cn1c(SCCOc2ccc(Cl)cc2)nc2ccccc21 the results were HepG2 viability inactive, S2 tox inconclusive, TGFb SMAD3 inh inconclusive and ATXN2 expr inh inactive.
For Cc1cccc(Oc2nc(-c3ccccn3)nc3ccccc23)c1 the results were HT1080 IDH1KD tx 16.4µM, HepG2 viability 11.2µM, S2 tox inconclusive, TGFb SMAD3 inh inconclusive, ATXN2 expr inh inactive and HT1080NT lethal inconclusive.
Screening CC(CN1CCOCC1)OC(=O)c1ccc(Br)cc1 (configuration not stated) returned HT1080 IDH1KD tx inconclusive, HepG2 viability inactive, S2 tox inconclusive, TGFb SMAD3 inh inconclusive, ATXN2 expr inh inactive and HT1080NT lethal inconclusive.
`O=C(Nc1ccc(F)cc1F)c1csc(-c2ccccc2)n1` gave HT1080 IDH1KD tx inactive, HepG2 viability inactive, S2 tox inactive, TGFb SMAD3 inh inactive, ATXN2 expr inh inactive and HT1080NT lethal inactive.
Screening O=C(O)c1ccccc1NCCc1ccccc1 returned S2 tox inactive and ATXN2 expr inh inactive.
Screening CCC1CSC(Nc2ccc(C(=O)/C=C/c3ccc(Br)cc3)cc2)=N1 (configuration not stated) returned HT1080 IDH1KD tx 18µM, HepG2 viability inactive, S2 tox inconclusive, TGFb SMAD3 inh 16µM, ATXN2 expr inh inconclusive and HT1080NT lethal inconclusive.
Cc1ccc(Cl)cc1N(C)C(=O)c1cc2ccc3cccnc3c2[nH]1 was read as HepG2 viability 12.6µM and TGFb SMAD3 inh 11.2µM.
`CC1=C(C(=O)N(C(C)C)C(C)C)CC(CC(=O)NCC2CCCCC2)C(=O)N1Cc1ccc(C(C)(C)C)cc1` (configuration not stated) gave HT1080 IDH1KD tx 23µM and HT1080NT lethal inconclusive.
For COc1cc(C(=O)NCC(=O)N/N=C/c2cccs2)cc(OC)c1OC the results were HT1080 IDH1KD tx inactive, HepG2 viability inactive, S2 tox inactive, TGFb SMAD3 inh inactive, ATXN2 expr inh inactive and HT1080NT lethal inactive.
`OC(c1ccc2c(c1)CN(Cc1ccc3nsnc3c1)CCO2)C1CCCCC1` (configuration not stated) gave S2 tox inactive.
For COc1cccc(CN(C)C(=O)CNC(=O)c2ccc(-c3ccccc3)cc2)c1OC the results were HT1080 IDH1KD tx 4.61µM, HepG2 viability inactive, S2 tox inactive, TGFb SMAD3 inh inconclusive, ATXN2 expr inh inconclusive and HT1080NT lethal inconclusive.
Screening COC(=O)c1ccc2c(=O)n(CCCCCC(=O)N3CCN(c4cc(Cl)ccc4C)CC3)c(=O)[nH]c2c1 returned HepG2 viability inactive, S2 tox inactive, TGFb SMAD3 inh inconclusive and ATXN2 expr inh inactive.
For CCOc1ccc(NC(=O)Nc2c[nH]c(=O)[nH]c2=O)cc1 the results were HepG2 viability inactive, S2 tox inactive, TGFb SMAD3 inh inactive and ATXN2 expr inh inactive.
CCCCCCN1C[C@H](O)[C@@H](n2cc(-c3ccc(F)cc3)nn2)C[C@@H]1c1ccc(C)cc1 was read as HT1080 IDH1KD tx inactive, HepG2 viability inactive, S2 tox inconclusive, TGFb SMAD3 inh inactive, ATXN2 expr inh inactive and HT1080NT lethal inactive.
`COc1ccccc1NC(=O)C(Cc1ccccc1)NS(=O)(=O)c1cccc2nsnc12` (configuration not stated) gave HepG2 viability inactive, S2 tox inactive, TGFb SMAD3 inh inconclusive and ATXN2 expr inh inactive.
`Clc1ccc(NCc2cccnc2)cc1` gave HT1080 IDH1KD tx inactive, HepG2 viability inactive, S2 tox inactive, TGFb SMAD3 inh inactive, ATXN2 expr inh inactive and HT1080NT lethal inactive.
Screening COc1ccccc1CNc1nc(Nc2cccc(-c3cnco3)c2)c2sccc2n1 returned HepG2 viability inactive, S2 tox 20µM, TGFb SMAD3 inh inconclusive and ATXN2 expr inh inactive.
Screening O=C(NCc1cccc(C(F)(F)F)c1)C1CC(c2ccccc2C(F)(F)F)=NO1 (configuration not stated) returned HT1080 IDH1KD tx 25.9µM, HepG2 viability inactive, S2 tox inconclusive, TGFb SMAD3 inh inactive, ATXN2 expr inh inactive and HT1080NT lethal inconclusive.
Screening CC(=O)Nc1cccc(-c2ccnc3c2CC(C(=O)NCc2cccs2)O3)c1 (configuration not stated) returned HT1080 IDH1KD tx 0.651µM, HepG2 viability inactive, S2 tox inconclusive, TGFb SMAD3 inh inactive, ATXN2 expr inh inactive and HT1080NT lethal inconclusive.
O=C(NCc1ccco1)C1CC(c2cc(C(F)(F)F)cc(C(F)(F)F)c2)=NO1 (configuration not stated) was read as HT1080 IDH1KD tx 2.59µM, HepG2 viability inactive, S2 tox inactive, TGFb SMAD3 inh inactive, ATXN2 expr inh inactive and HT1080NT lethal 5.8µM.
For Cc1cnc(-n2ncc(C(=O)N(C)C3CCOC3)c2C)nc1-c1ccc(F)cc1 (configuration not stated) the results were S2 tox inactive.
Screening CCc1cccc(NC(=O)Cn2c(=O)n3nc(-c4cccc(F)c4)nc3c3ccccc32)c1 returned HepG2 viability inactive, S2 tox inactive, TGFb SMAD3 inh inactive and ATXN2 expr inh inactive.
`COC(=O)c1cccc(Nc2nc(-c3cccnc3)nc3ccccc23)c1` gave HT1080 IDH1KD tx inactive, HepG2 viability inactive, S2 tox inactive, TGFb SMAD3 inh inactive, ATXN2 expr inh inactive and HT1080NT lethal inactive.
For CCc1ccc(NS(=O)(=O)c2ccc3[nH]cc(C(=O)NCCCOC(C)C)c(=O)c3c2)cc1 the results were HepG2 viability inactive, S2 tox inactive, TGFb SMAD3 inh inactive and ATXN2 expr inh inactive.
